Measured values published in ChEMBL document CHEMBL2218924, “A broad activity screen in support of a chemogenomic map for kinase signalling research and drug discovery” (Biochem J, 2013).

Columns and labels:
[1] = target: T1, cGMP-dependent protein kinase 1 (Homo sapiens) (UniProt Q13976); conditions: at 1 µM
T1 sequence (whole entry): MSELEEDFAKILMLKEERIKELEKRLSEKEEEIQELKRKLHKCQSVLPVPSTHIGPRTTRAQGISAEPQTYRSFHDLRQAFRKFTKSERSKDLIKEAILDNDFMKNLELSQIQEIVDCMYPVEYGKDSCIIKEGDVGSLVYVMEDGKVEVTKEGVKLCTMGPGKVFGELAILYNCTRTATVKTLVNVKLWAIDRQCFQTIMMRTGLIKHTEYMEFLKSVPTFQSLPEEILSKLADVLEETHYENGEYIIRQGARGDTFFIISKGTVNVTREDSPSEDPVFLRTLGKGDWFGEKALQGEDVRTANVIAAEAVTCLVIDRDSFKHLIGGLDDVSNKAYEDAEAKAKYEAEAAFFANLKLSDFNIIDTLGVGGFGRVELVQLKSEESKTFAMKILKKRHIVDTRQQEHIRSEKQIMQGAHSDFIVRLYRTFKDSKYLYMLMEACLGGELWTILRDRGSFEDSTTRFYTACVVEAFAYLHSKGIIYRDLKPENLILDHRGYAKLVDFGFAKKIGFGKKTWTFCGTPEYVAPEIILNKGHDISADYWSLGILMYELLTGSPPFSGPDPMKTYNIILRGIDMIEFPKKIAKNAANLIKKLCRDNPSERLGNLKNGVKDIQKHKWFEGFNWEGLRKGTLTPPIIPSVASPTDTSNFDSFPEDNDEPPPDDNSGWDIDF

[2] = target: T1, cGMP-dependent protein kinase 1 (Homo sapiens); conditions: at 10 µM
[3] = target: T1, cGMP-dependent protein kinase 1 (Homo sapiens); conditions: at 1 µM; remark: listed apart in the source
[4] = target: T1, cGMP-dependent protein kinase 1 (Homo sapiens); conditions: at 10 µM; remark: listed apart in the source
[5] = target: T2, MAP kinase-activated protein kinase 5 (Homo sapiens) (UniProt Q8IW41); conditions: at 1 µM
T2 sequence (whole entry): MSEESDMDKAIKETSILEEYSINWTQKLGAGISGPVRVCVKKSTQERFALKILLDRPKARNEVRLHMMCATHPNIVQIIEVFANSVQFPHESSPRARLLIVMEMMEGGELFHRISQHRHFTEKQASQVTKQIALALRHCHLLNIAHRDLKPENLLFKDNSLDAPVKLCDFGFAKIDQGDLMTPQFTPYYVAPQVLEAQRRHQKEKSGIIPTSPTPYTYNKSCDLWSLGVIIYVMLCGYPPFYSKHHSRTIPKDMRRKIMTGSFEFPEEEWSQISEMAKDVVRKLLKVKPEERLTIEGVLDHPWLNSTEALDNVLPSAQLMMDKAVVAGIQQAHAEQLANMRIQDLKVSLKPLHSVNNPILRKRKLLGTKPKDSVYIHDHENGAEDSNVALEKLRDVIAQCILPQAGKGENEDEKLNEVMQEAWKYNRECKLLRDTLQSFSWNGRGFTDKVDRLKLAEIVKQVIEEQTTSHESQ

[6] = target: T2, MAP kinase-activated protein kinase 5 (Homo sapiens); conditions: at 10 µM
[7] = target: Serine/threonine-protein kinase N2 (Homo sapiens) (UniProt Q16513); conditions: at 1 µM
Sequence of Serine/threonine-protein kinase N2 (Homo sapiens) (Q16513 whole entry, looked up): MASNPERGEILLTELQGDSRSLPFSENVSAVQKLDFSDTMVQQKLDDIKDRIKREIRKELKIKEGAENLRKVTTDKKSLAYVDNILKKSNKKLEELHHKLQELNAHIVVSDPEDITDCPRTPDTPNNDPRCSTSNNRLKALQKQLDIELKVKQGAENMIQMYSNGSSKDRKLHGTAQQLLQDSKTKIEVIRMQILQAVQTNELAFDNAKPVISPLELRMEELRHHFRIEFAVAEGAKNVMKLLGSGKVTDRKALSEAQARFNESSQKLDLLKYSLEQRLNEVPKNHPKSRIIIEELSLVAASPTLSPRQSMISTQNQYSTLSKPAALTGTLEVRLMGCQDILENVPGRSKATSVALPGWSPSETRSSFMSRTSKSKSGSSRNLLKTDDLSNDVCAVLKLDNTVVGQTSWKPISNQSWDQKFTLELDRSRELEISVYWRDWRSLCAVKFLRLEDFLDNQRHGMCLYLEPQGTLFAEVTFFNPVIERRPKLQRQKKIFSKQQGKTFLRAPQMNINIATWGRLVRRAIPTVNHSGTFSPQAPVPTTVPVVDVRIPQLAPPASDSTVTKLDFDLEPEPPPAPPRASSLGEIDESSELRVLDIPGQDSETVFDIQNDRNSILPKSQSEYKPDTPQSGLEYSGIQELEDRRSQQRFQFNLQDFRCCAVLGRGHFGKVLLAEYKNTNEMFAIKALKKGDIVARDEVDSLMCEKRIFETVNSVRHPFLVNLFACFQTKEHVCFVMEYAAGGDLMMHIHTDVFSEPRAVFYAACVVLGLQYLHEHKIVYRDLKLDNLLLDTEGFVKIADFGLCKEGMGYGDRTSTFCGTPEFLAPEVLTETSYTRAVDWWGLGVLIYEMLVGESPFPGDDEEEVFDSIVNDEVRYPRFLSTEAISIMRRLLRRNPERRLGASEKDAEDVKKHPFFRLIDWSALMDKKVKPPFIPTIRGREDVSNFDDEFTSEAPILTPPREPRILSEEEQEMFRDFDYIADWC

[8] = target: Serine/threonine-protein kinase N2 (Homo sapiens) (UniProt Q16513); conditions: at 10 µM
[9] = target: Tyrosine-protein kinase FRK (Homo sapiens) (UniProt P42685); conditions: at 1 µM
Sequence of Tyrosine-protein kinase FRK (Homo sapiens) (P42685 whole entry, canonical isoform): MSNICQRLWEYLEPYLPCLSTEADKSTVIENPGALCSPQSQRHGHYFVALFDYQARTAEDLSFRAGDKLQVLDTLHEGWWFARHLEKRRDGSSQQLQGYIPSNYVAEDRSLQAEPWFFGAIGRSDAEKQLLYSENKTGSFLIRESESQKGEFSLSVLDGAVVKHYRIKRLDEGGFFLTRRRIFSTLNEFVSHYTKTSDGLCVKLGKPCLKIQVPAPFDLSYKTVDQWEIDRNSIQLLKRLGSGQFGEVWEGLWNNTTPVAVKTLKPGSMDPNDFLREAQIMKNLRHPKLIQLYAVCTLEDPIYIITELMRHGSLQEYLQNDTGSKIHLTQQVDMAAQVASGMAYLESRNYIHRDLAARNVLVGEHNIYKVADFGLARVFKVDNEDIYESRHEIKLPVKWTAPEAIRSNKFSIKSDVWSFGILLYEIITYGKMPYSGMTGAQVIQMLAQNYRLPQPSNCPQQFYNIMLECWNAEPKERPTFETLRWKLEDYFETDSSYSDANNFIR

[10] = target: Tyrosine-protein kinase FRK (Homo sapiens) (UniProt P42685); conditions: at 10 µM
[11] = target: T3, Phosphorylase b kinase gamma catalytic chain, liver/testis isoform (Homo sapiens) (UniProt P15735); conditions: at 1 µM
T3 sequence (whole entry): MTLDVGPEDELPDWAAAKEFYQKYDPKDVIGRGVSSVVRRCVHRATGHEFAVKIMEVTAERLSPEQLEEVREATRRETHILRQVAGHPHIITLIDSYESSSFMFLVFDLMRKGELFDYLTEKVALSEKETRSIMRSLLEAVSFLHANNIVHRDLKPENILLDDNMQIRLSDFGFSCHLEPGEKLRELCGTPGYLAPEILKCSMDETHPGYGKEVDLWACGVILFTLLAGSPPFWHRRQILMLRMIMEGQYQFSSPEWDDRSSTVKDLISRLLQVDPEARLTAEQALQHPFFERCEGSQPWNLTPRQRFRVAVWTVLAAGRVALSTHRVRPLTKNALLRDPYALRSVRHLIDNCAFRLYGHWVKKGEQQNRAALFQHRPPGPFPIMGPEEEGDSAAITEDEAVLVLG

[12] = target: T3, Phosphorylase b kinase gamma catalytic chain, liver/testis isoform (Homo sapiens); conditions: at 10 µM
[13] = target: Serine/threonine-protein kinase pim-1 (Homo sapiens) (UniProt P11309); conditions: at 1 µM
Sequence of Serine/threonine-protein kinase pim-1 (Homo sapiens) (P11309 whole entry, looked up): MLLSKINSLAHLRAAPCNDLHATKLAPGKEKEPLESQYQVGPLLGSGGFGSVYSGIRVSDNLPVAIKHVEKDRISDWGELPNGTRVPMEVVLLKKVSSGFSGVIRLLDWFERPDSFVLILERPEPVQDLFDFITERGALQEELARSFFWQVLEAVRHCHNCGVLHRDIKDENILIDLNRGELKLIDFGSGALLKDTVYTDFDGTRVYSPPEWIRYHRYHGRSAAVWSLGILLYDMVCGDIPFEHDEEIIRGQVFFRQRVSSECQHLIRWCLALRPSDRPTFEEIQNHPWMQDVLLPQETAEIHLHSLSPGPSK

[14] = target: Serine/threonine-protein kinase pim-1 (Homo sapiens) (UniProt P11309); conditions: at 10 µM
[15] = target: Serine/threonine-protein kinase pim-2 (Homo sapiens) (UniProt Q9P1W9); conditions: at 1 µM
Sequence of Serine/threonine-protein kinase pim-2 (Homo sapiens) (Q9P1W9 whole entry, looked up): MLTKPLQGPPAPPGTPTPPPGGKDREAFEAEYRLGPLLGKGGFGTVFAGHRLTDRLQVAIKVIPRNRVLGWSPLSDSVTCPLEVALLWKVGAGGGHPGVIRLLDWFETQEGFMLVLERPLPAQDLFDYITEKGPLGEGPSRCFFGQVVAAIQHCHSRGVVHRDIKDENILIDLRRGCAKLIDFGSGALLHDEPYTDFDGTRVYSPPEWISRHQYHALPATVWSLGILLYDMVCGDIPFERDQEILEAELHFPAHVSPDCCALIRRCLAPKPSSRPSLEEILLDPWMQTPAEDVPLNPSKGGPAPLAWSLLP

[16] = target: Serine/threonine-protein kinase pim-2 (Homo sapiens) (UniProt Q9P1W9); conditions: at 10 µM
[17] = target: Serine/threonine-protein kinase pim-3 (Homo sapiens) (UniProt Q86V86); conditions: at 1 µM
[18] = target: Serine/threonine-protein kinase pim-3 (Homo sapiens) (UniProt Q86V86); conditions: at 10 µM
[19] = target: Serine/threonine-protein kinase PLK1 (Homo sapiens) (UniProt P53350); conditions: at 1 µM
Sequence of Serine/threonine-protein kinase PLK1 (Homo sapiens) (P53350 whole entry): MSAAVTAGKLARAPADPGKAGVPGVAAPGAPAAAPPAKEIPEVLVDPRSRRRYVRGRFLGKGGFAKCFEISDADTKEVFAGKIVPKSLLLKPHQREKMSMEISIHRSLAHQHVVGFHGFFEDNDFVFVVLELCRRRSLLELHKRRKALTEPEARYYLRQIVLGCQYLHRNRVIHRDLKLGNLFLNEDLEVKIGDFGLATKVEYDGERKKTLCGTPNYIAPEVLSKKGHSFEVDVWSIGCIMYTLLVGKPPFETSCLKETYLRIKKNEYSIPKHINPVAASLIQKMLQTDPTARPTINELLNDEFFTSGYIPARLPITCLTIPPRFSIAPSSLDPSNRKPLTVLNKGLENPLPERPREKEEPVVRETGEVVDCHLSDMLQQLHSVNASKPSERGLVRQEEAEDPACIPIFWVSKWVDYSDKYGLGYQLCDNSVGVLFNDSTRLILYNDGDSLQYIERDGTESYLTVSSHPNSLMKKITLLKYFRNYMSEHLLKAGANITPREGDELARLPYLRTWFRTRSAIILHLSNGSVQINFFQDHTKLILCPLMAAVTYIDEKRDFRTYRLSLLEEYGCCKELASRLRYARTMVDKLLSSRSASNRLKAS

[20] = target: Serine/threonine-protein kinase PLK1 (Homo sapiens) (UniProt P53350); conditions: at 10 µM

SMILES | residual activity [1] [%] | residual activity [2] [%] | residual activity [3] [%] | residual activity [4] [%] | residual activity [5] [%] | residual activity [6] [%] | residual activity [7] [%] | residual activity [8] [%] | residual activity [9] [%] | residual activity [10] [%] | residual activity [11] [%] | residual activity [12] [%] | residual activity [13] [%] | residual activity [14] [%] | residual activity [15] [%] | residual activity [16] [%] | residual activity [17] [%] | residual activity [18] [%] | residual activity [19] [%] | residual activity [20] [%]
CC(C)n1cnc2/c(=N/c3cccc(Cl)c3)nc(NCCO)[nH]c21 | 92 | 106 | 94 | 72 | 105 | 88 | 86 | 62 | 75 | 29 | 52 | 33 | 115 | 66 | 137 | 93 | 84 | 71 | 30 | 6
CC(=O)c1ccc(N2CCOCC2)cc1O | – | – | – | – | 77 | 109 | 100 | 109 | 109 | 99 | – | – | 82 | 87 | 91 | 129 | 96 | 91 | 91 | 68
CC(=O)O/N=C1\C(=C2\C(=O)Nc3cc(Br)ccc32)Nc2ccccc21 | 101 | 112 | 102 | 76 | 105 | – | 98 | 79 | 17 | 1 | 92 | 70 | 92 | 87 | 134 | 67 | 84 | 84 | 79 | 76
Nc1cccc(-c2cc3c(Oc4cccc(O)c4)ncnc3[nH]2)c1 | – | – | – | 91 | 100 | 71 | 98 | 67 | 1 | 0 | 120 | 91 | 75 | 34 | 118 | 84 | 86 | 91 | 78 | 83
Nc1n[nH]c2nnc(-c3c(-c4ccccc4)nn4ccccc34)cc12 | 95 | 104 | 92 | 76 | 104 | 101 | 91 | 76 | 99 | 46 | 104 | 98 | 98 | 85 | 123 | 74 | 88 | 83 | 78 | 92
O=C1Nc2ccc(Br)cc2/C1=C\c1cc2c([nH]1)CCCC2 | 100 | 99 | 105 | 97 | 82 | 99 | – | 112 | 102 | 103 | 77 | 78 | – | 105 | 129 | 106 | 105 | 112 | 82 | 80
Oc1ccc(-c2nc(-c3ccc(F)cc3)c(-c3ccncc3)[nH]2)cc1 | 108 | 66 | 108 | 78 | 110 | 80 | 107 | 47 | 65 | 12 | 107 | 98 | 96 | 91 | 125 | – | 96 | 92 | 94 | 83
CO[C@H]1[C@@H](OC)C[C@H](C)[C@@H](OC)C2=CC(=O)C=C(NC(=O)/C(C)=C/C=C/[C@H](OC)[C@@H](OC(N)=O)/C(C)=C/[C@@H]1C)C2=O | 102 | 105 | 85 | 81 | 107 | 95 | 111 | 96 | 114 | 93 | 97 | 100 | 85 | 93 | 99 | 129 | 98 | 96 | 86 | 70
CN(C)CCCn1cc(C2=C(c3c[nH]c4ccccc34)C(=O)NC2=O)c2ccccc21 | 60 | 14 | 34 | 6 | 125 | 107 | 23 | 6 | – | 84 | 88 | 63 | – | – | 15 | 4 | 22 | 5 | 114 | 84
c1ccc(-c2n[nH]c3c2oc2ccccc23)cc1 | 99 | 100 | 75 | 93 | 97 | 58 | – | – | – | – | – | – | 85 | 84 | 83 | 123 | 92 | 90 | 85 | 67
N#CC(C#N)=C(N)/C(C#N)=C/c1ccc(O)cc1 | – | – | – | – | – | 92 | – | 117 | – | 91 | – | – | – | – | – | 118 | – | 88 | 79 | 36
CNc1cc2c(Nc3cccc(Br)c3)ncnc2cn1 | 112 | 108 | 75 | 62 | 89 | 94 | 84 | 93 | 92 | 37 | 104 | 107 | 64 | 42 | 86 | 88 | 96 | 81 | 99 | 94
Cn1cc(/C=C2\C(=O)Nc3ccc(S(N)(=O)=O)cc32)c2ccccc21 | 103 | 101 | 77 | 54 | 62 | 54 | 58 | 23 | 74 | 35 | 24 | 9 | 76 | 111 | 109 | 97 | 102 | – | 109 | 93
COc1cc2ncc(-c3ccccc3)nc2cc1OC | – | – | – | – | 125 | 85 | – | – | 90 | 90 | – | – | 81 | 82 | 127 | 144 | 95 | 99 | 88 | 75
CO[C@@H]1[C@H](N(C)C(=O)c2ccccc2)C[C@H]2O[C@]1(C)n1c3ccccc3c3c4c(c5c6ccccc6n2c5c31)C(=O)NC4 | 8 | 4 | 4 | 3 | 102 | 57 | 2 | 1 | 33 | 23 | 44 | 29 | 33 | 16 | 80 | 94 | 93 | 88 | – | 61
c1ccc(-c2n[nH]cc2-c2ccnc3ccccc23)nc1 | – | – | – | – | 73 | 90 | 89 | 103 | 84 | 25 | 95 | 102 | 96 | 85 | – | – | 99 | 100 | 80 | 72
